# Compound activity (PubChem)
# tim10-1 inh: tim10-1 yeast growth inhibition | S. cerevisiae tim10-1 ts strain growth, BacTiter-Glo, 24 h | inhibition, % at 20 µM | 2.2% of 330,000 active;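 active = inhibition of at least 40%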;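 note: mutant grown at 25 °C; 0% = DMSO wells with yeast and 100% = wells holding no yeast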
# tim23-1 inh: growth inhibitors of tim23-1 mutant yeast; S. cerevisiae tim23-1 growth, BacTiter-Glo luminescence, 24 h; inhibition, % at 20 µM; 1.3% of 330,000 active;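 active = growth inhibition of the mutant yeast at or above 50%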;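 note: temperature-sensitive mutant grown at 25 °C; plate controls were DMSO-treated mutant yeast for no effect and medium wells lacking yeast for full effect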
# NALP1 inh: inhibitors of NALP1 inflammasome in yeast; AID 2071; 0.61% of 280,000 active; inhibition, % at 10 µM; S. cerevisiae NALP1/ASC/caspase-1 growth, X-gal OD620, 72 h; in the data active = inhibition mostly above about 24%, no sharp cut-off; inactive = mostly below about 32%
# NLRP3 yeast inh: inhibitors of NALP3 inflammasome in yeast; Yeast reconstituted NLRP3/ASC/caspase-1, beta-gal luminescence, 24 h; inhibition, % at 10 µM; 0.39% of 330,000 active;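 active = inhibition of 50% or more; inactive = inhibition below 50%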;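 note: plate controls were induced DMSO wells for no effect and uninduced yeast grown without galactose for full effect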
# TIM10 inh: inhibits growth of TIM10 yeast strain. S. cerevisiae TIM10 strain growth, BacTiter-Glo luminescence, 24 h. inhibition, % at 10 µM. 1.4% of 330,000 active;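 active = inhibition of 40% or more at the single tested concentration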;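 note: wild-type TIM10 isogenic control strain grown at permissive 25 °C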
# tim10-1 conf: confirmation of tim10-1 mutant yeast growth inhibitors. shares compounds with tim10-1 inh. AID 463213. 56% of 7,400 active. inhibition, % at 20 µM. S. cerevisiae tim10-1 ts strain growth, BacTiter-Glo, 24 h;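 active = inhibition of yeast growth at or above a set limit in either of two repeat tests at 20 µM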;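 note: tim10-1 mutant grown at permissive 25 °C to find synthetic lethal compounds; 0% = DMSO yeast wells and 100% = medium wells without yeast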
# tim10 confirm: confirmation of TIM10 yeast growth inhibitors; 63% of 4,600 active; AID 463215; inhibition, % at 10 µM; S. cerevisiae tim10 strain growth, BacTiter-Glo luminescence, 24 h; shares compounds with TIM10 inh;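 active = inhibition of yeast growth at or above a set limit in either of two replicates at 10 µM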;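 note: this counterscreen used the strain with wild-type TIM10; 0% = yeast with DMSO and 100% = medium wells lacking yeast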
# tim23-1 conf: confirmation of tim23-1 mutant yeast growth inhibitors | shares compounds with tim23-1 inh | S. cerevisiae tim23-1 growth, BacTiter-Glo luminescence, 24 h | inhibition, % at 20 µM | 83% of 4,400 active | AID 463218;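 active = inhibition above about 39% in either of two replicate wells at 20 µM, limit read from the data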;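 note: temperature-sensitive tim23-1 mutant grown at 25 °C; 0% = DMSO wells with yeast and 100% = medium wells without yeast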
# Active calls of the source: *; nt = no result given. Most compounds without a hit are left out; they make up all but 4% or so of the library.
SMILES,tim10-1 inh,tim23-1 inh,NALP1 inh,NLRP3 yeast inh,TIM10 inh,tim10-1 conf,tim10 confirm,tim23-1 conf
Cc1ccoc1C(=O)NCCNc1ccc(Cl)cc1[N+](=O)[O-],28.6,31.4,21.9,22.3,18.7,nt,nt,nt
Cc1cccc(NC(=O)c2ccc([N+](=O)[O-])o2)c1C,62.2*,50.1*,2.8,25.9,55.7*,60.8*,41.7*,39.4*
C[N+](C)(CC#Cc1ccccc1)CC(=O)c1ccc(Cl)cc1,12.2,1.6,37.4,-1.2,3.2,nt,nt,nt
CC1CCN(C(=O)c2ccc([N+](=O)[O-])o2)CC1,41.2*,55.5*,-7.1,36.8,6.1,40.2*,nt,57.7*
CC1=NN(c2cccc(C(=O)O)c2)C(=O)/C1=C\C=C/c1ccccc1,42.5*,53.3*,39.1,-17.5,47.5*,46.7*,42.5*,61.5*
CC(C)Cn1c(N)c(C(=O)COC(=O)c2c(O)c(Cl)cc(Cl)c2Cl)c(=O)n(C)c1=O,41.8*,50.9*,nt,18.0,25.6,25.9,nt,57.5*
Cc1ccc(SCC(=O)OC(C)C(=O)NCc2ccccc2)cc1 (stereo not given),21.6,8.6,nt,10.7,-2.0,nt,nt,nt
O=C(C1=C(O)/C(=C/c2ccc(O)cc2)CCC1)C(F)(F)F,49.7*,51.8*,-3.6,12.4,16.9,16.4,nt,58.8*
CCOCCCNC(=O)CCN1C(=O)c2ccccc2Sc2ncccc21,-7.7,8.3,5.4,4.0,0.7,nt,nt,nt
O=C1/C(=C/c2ccncc2)SC(=S)N1N1CCOCC1,55.8*,68.9*,nt,29.9,57.6*,50.0*,55.1*,47.8*
O=C(c1ccc([N+](=O)[O-])s1)N1CCCc2ccccc21,54.0*,-17.0,18.1,6.0,40.2*,48.6*,50.6*,nt
CCN(CC)C(=O)[C@H]1C[C@H](CC(=O)NC(C)(C)C)C(=O)N2CCc3c([nH]c4cc(CCC(=O)N(C)C)ccc34)[C@]12C,11.7,29.6,nt,nt,-1.6,nt,nt,nt
CCCn1c(=O)c(C(=O)NCc2ccccn2)c(O)c2ccccc21,40.9*,60.3*,-8.1,44.0,41.9*,21.1,35.8*,57.5*
COc1ccc(Nc2nc(-c3ccccc3O)nc3ccccc23)cc1,45.7*,51.1*,7.2,21.6,32.6,35.7*,nt,58.7*
COc1ccccc1NC(=O)c1ccc([N+](=O)[O-])o1,66.3*,78.6*,nt,17.8,47.2*,56.2*,45.8*,72.3*
CC(C)n1cc(CN2CCC(C(=O)Nc3ccc(Oc4ccccc4F)cc3)CC2)cn1,-4.1,-2.4,-5.2,14.1,0.3,nt,nt,nt
COc1cc(OC)cc(-c2nc3ccccc3c(=O)n2OC(=O)c2ccc(Br)cc2)c1,48.9*,58.1*,19.1,17.9,61.5*,38.3*,34.5*,72.0*
CCOC(OCC)c1cn(Cc2ccc3c(c2)C(=O)c2ccccc2C3=O)nn1,43.9*,61.3*,11.9,8.1,36.7,16.4,nt,78.2*
CC1CCN(c2ccccc2NC(=O)c2ccc([N+](=O)[O-])o2)CC1,15.9,-13.4,3.1,15.0,-5.6,nt,nt,nt
N/C(Cc1ccc(Cl)c(Cl)c1)=N\OC(=O)c1cccs1,56.0*,61.6*,21.6,21.7,86.0*,-3.6,84.3*,42.4*
COc1ccc(S(=O)(=O)N2CCC(C(=O)NCc3cccnc3)CC2)cc1OC,4.3,10.7,18.7,10.7,-4.4,nt,nt,nt
Cc1cc([N+](=O)[O-])nn1CCCC(=O)NCc1ccc(F)cc1,-3.0,1.3,-13.5,-18.3,1.6,nt,nt,nt
NNc1nc(-c2ccccc2)c2cc(Cl)ccc2n1,53.6*,63.1*,-20.7,13.1,48.4*,31.5*,24.4,52.1*
Oc1ccc(-c2nccc(-c3ccc(F)cc3)n2)cc1,51.9*,62.2*,20.0,2.1,34.2,53.8*,nt,-15.8
c1ccc(Oc2nc(-c3ccccn3)nc3ccccc23)cc1,43.4*,47.2,16.8,48.2,50.2*,23.3,19.5,nt
CCOc1ccc2c(c1)C(=O)c1cc(OCC(=O)O)ccc1-2,-6.5,8.5,17.0,-7.8,-8.5,nt,nt,nt
COc1ccc(OC)c(NC(=O)c2ccc3c(=O)n(CCc4ccccc4)c(=S)[nH]c3c2)c1,7.6,-6.3,24.2,12.6,5.8,nt,nt,nt
COc1ccc(OC)c(/C=C2/Sc3ccccc3C2=O)c1,21.2,24.2,16.6,-1.0,30.0,nt,nt,nt
